# Source: article PMC4336329 (PLoS ONE, 2015)
# Out of some 310,000 compounds screened, about 14,000 (4.5%) showed an effect of 50% or more. The effect is printed as a negative number. What follows is part of a selection rich in strong results, with near analogues and random picks from the rest.
# Biological target: human ether-à-go-go-related gene (hERG) potassium channel (human, UniProt Q12809)
# Assay: primary screen, population patch clamp on CHO cells stably expressing hERG; higher = less effect of the substance
# 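Further: peak tail current of the secondary pulse compared with the same well before compound.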
# Chain of human ether-à-go-go-related gene (hERG) potassium channel (Q12809 whole entry, looked up): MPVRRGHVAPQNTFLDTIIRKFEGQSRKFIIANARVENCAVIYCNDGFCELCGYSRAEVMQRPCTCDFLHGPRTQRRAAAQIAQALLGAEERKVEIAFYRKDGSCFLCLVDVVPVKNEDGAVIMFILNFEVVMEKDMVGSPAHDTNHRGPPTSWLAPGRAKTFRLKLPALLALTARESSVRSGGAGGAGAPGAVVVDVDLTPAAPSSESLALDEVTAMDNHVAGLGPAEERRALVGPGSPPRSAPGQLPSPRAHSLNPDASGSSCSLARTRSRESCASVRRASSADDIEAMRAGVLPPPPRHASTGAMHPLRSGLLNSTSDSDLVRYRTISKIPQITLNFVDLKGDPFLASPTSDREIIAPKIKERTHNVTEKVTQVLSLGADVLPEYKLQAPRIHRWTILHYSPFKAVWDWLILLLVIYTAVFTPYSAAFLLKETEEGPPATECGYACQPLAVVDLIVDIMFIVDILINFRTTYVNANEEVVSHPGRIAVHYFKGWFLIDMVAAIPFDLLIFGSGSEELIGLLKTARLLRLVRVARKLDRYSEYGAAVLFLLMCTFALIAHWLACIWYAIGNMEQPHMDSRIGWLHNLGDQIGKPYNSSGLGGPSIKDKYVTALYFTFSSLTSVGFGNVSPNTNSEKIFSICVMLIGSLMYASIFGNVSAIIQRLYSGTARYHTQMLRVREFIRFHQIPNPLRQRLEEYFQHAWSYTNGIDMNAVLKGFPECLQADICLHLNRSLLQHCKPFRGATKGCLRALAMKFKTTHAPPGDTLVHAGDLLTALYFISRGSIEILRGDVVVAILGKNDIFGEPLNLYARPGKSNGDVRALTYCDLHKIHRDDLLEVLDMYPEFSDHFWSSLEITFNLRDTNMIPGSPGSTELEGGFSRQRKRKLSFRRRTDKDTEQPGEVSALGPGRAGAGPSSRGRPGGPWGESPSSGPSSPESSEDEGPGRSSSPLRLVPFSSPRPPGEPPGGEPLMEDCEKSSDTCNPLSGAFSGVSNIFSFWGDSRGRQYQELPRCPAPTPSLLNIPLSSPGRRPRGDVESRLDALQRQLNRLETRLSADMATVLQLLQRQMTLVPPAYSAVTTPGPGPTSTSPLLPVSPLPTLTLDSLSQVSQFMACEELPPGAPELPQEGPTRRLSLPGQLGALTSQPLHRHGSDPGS
row,SMILES,"hERG current change (%, negative = inhibition) at 10uM [%]"
1,COc1ccc(C(=O)N(C)c2ccccc2C(=O)NCCc2ccccc2)cc1,-20.2
2,OCCNc1c2c(nc3ccccc13)CCCC2,-39
3,C[C@@H]1CC=C[C@H]2[C@H]1C(=O)N(Cc1ccccc1)[C@H]2c1ccc2ccccc2c1,3.52
4,COc1ccc(/C=N/NC(=O)c2ccc(N(C)S(=O)(=O)c3ccccc3)cc2)c(OC)c1,6.66
5,CCOc1ccccc1NC(=O)COc1cccc(-n2cnnn2)c1,-27.2
6,CC(C)Oc1ccc(S(=O)(=O)N2CCOCC2)cc1NC(=O)CC1OC(=O)c2ccccc21 (stereo not shown),-25
7,Cc1nc(C)c(-c2ccc(SCc3cccc(F)c3)nn2)s1,-50.6
8,Cc1ccc(-c2noc(C3CCCN(C(=O)c4ccccc4)C3)n2)o1 (stereo not shown),-13.1
9,CCOC(=O)COn1c2c(c3c4no[n+]([O-])c4ccc31)CCCC2,3.89
10,CCN(CC)CCSc1nc(O)c(-c2ccccc2)c(=O)n1-c1ccccc1.Cl,12.1
11,COCCn1c(CN2CCN(c3cccc(Cl)c3)CC2)nc2c1c(=O)n(C)c(=O)n2C,-53.9
12,CCn1ccnc1CN(C)Cc1nc(CCC(C)C)no1,4.23
13,CCOC(=O)C1(CCOc2ccccc2)CCN(CC=C(C)C)CC1,-50.2
14,COc1cccc(C(=O)NCC(=O)OCC(=O)c2ccccc2)c1,2.59
15,COc1ccc(-c2c[n+]3c(n2-c2ccc(C)cc2)CCCCC3)cc1.[Br-],-48.2
16,O=C(C[n+]1ccn(-c2ccccc2)c1)c1ccc([N+](=O)[O-])cc1.[Br-],-61.3
17,CCc1cc(C(=O)N/N=C/c2ccc(OC)cc2)c2ccccc2n1,-4.27
18,CCCCc1c(O)nc2sccn2c1=O,-2
19,Cc1ccc(S(=O)(=O)Nc2ccc3cn[nH]c3c2)c(C)c1,-18.1
20,COc1ccc(C2/C=C\CN(S(=O)(=O)/C=C/c3ccccc3)[C@H](Cc3ccccc3)C(=O)N2Cc2ccc(F)cc2)cc1 (stereo partly shown),8.05
21,Cc1ccc2oc(C(=O)N(C)Cc3ccon3)c(C)c2c1,4.23
22,CC(Sc1nc(NC(C)(C)C)nc(N(C)C)n1)C(=O)Nc1ccccc1 (stereo not shown),10.9

row,SMILES,"hERG current change (%, negative = inhibition) at 10uM [%]"
1,CC(=O)Nc1ccc(OCc2cnc(Cl)s2)cc1,11.3
2,O=C(Nc1ccc(N2CCCCC2)cc1)c1cc(S(=O)(=O)N2CCOCC2)ccc1F,-9.76
3,O=C(NCC1CCCO1)c1ccc(COc2ccccc2)cc1 (stereo not shown),-56.3
4,CCOc1ccc(-c2cc(C(=O)N3CCN(c4ccccn4)CC3)c3ccccc3n2)cc1,2.79
5,Cc1ccc(OCC(=O)N/N=C/c2ccncc2)cc1C,5.75
6,CCOC(=O)C1(CCOc2ccccc2)CCN(Cc2cccn2-c2cccnc2)CC1,-51.8
7,Cc1cccc(Nc2ncnc(N)n2)c1,15.6
8,COCCN(Cc1ccccc1)C(=O)c1cccc(S(=O)(=O)N2CCN(c3ccccc3)CC2)c1,-52.8
9,COc1cc(OC)c(C2=NOC(C(=O)O)C2)cc1Cl (stereo not shown),5.14
10,CCC(=O)c1ccc(OCC(O)CN2CCOCC2)cc1 (stereo not shown),7.44
11,[Cl-].c1ccc(C[n+]2cccc3c4ccccc4ccc32)cc1,-15
12,CC(=O)N1CCN(c2ccc([N+](=O)[O-])c(NCc3cccnc3)c2)CC1,-22.3
13,Cc1cc(N2CCN(c3ccccc3)CC2)n2nnnc2n1,-3.56
14,COc1ccc(OC)c(S(=O)(=O)n2nnc3cc(Cl)ccc32)c1,4.31
15,O=C(Nc1cccc(/C=C/c2ccccn2)c1)c1ccc(-n2cncn2)c([N+](=O)[O-])c1,-24.9
16,CC1CC(Nc2ccccc2)=CC(=O)O1 (stereo not shown),24.7
17,COc1ccc(Cl)cc1C(=O)CSc1nnnn1C1CCCC1,-6.05
18,Cc1c(NC(=O)C(C)N2CC(C)OC(C)C2)c(=O)n(-c2ccccc2)n1C (stereo not shown),9.21
19,O=c1[nH]c2ccccc2nc1CCc1ccccc1,35.5
20,CCOC(=O)N1CCN(C(=O)c2cc3cc(F)ccc3[nH]2)CC1,-19.8
21,CCC(C)n1c(=N)c(C#N)cc2c(=O)n3ccccc3nc21 (stereo not shown),-40.9
22,CC(C)CCNC(=O)c1ccc2c(SCC(=O)O)c3c(nc2c1)CCCC3,-2.6

row,SMILES,"hERG current change (%, negative = inhibition) at 10uM [%]"
1,CC(=O)c1ccc(N2CCN(CC3CCCCC3)CC2)cc1,-24
2,O=[N+]([O-])c1ccc(N2CCN(c3cccc(Cl)c3)CC2)cn1,-63.2
3,CCOC(=O)C1(Cc2ccccc2)CCCN(Cc2ccc(OCC)c(CO)c2)C1 (stereo not shown),-52.3
4,COC(=O)COc1ccc2c(=O)c(-c3ccccc3OC)coc2c1,10.2
5,CCOc1ccc(-n2c(COc3ccccc3)nnc2SCC(N)=O)cc1,-13.8
6,CCCC1=Nc2cc(C(=O)NCCCN3CCOCC3)ccc2Sc2ccccc21,-9.32
7,CN(Cc1ccc(N(C)C)cc1)C(=O)c1cc2ccccc2o1,-18.5
8,CCOc1ccc2nc(N3CCC(C(=O)N4CCN(C5CCCCC5)CC4)CC3)sc2c1,-46.1
9,O=C(O)c1ccccc1C(=O)Nc1ccc(Br)c(C(F)(F)F)c1,-70.6
10,c1csc(C2C3=C(Nc4ncnn42)c2ccccc2OC3)c1 (stereo not shown),11.4
11,COc1ccccc1NC(=O)CN(Cc1ccco1)C(=O)c1ccc(-n2nc(C)cc2C)cc1,-51.2
12,COc1ccc(NC(=O)CN2C(=O)C(C)Oc3ccccc32)c(OC)c1 (stereo not shown),-10.4
13,CN(Cc1ccccc1)C(=O)c1nc[nH]c1C(=O)N1CCN(C(=O)OC(C)(C)C)CC1,11.2
14,CC(NC(=O)CCNC(=O)c1ccc(Br)cc1)c1ccc(S(N)(=O)=O)cc1 (stereo not shown),15.3
15,COc1ccc(CCC(C)NCc2ccc(F)cc2)cc1 (stereo not shown),-44.8
16,O=C1CCCC2=C1C(c1ccncc1)Nc1ccccc1N2 (stereo not shown),10.2
17,CCN(Cc1ccccc1)C(=O)CCc1nc(-c2ccc(C)cc2)no1,-12.1
18,CCN1CCN(C2CCCCC2NS(=O)(=O)c2ccccc2)CC1 (stereo not shown),11.7
19,COc1ccc(NC(=S)NCc2cccnc2)cc1OC,5.8
20,O=C1CC[C@H](O)CCN1[C@H](CSc1ccccc1)Cc1ccccc1,-21.7
21,O=C(O)c1nn(CC(=O)N2CCN(c3ccccc3)CC2)c(=O)c2ccccc12,8.36
22,CCc1nc(Nc2ccncc2)c2oc3ccccc3c2n1.Cl,-58.5

row,SMILES,"hERG current change (%, negative = inhibition) at 10uM [%]"
1,Cc1ccc(S(=O)(=O)N2CCC(C(=O)Nc3ccc(S(=O)(=O)N4CCCC4)cc3)CC2)cc1,-10.6
2,COc1ccc2nc(NC(=O)Cn3cnc4c(=O)n(C)c(=O)n(C)c43)sc2c1,-67.9
3,O=C1CC(C(=O)N2CCOCC2)C2(CCCCC2)O1 (stereo not shown),17.8
4,COc1ccc(C2c3[nH]c4ccccc4c3CCN2Cc2cccn2-c2ncccn2)cc1C (stereo not shown),-52
5,Cl.Fc1ccc(COc2cccc(CNCc3ccncc3)c2)cc1,-40.6
6,O=C(c1ccc(=O)oc1)N1CCC(C(O)(c2ccccc2)c2ccccc2)CC1,-29.2
7,Clc1ccc(-c2cn(-c3ccccc3)c3[n+]2CCS3)cc1.[Br-],-59.4
8,NC(=O)CSc1ncc(-c2ccc([N+](=O)[O-])cc2)[nH]1,-14.6
9,Cn1c(=O)[nH]c(=O)c2c1nc(SCCC(=O)O)n2Cc1cccc(Br)c1,1.52
10,Cc1ccc(S(=O)(=O)NC23CC4CC(CC(C4)C2)C3)cc1,3.97
11,CCn1c(N2CCN(C(=O)Nc3ccc(F)cc3)CC2)nc2ccccc21,-68.2
12,CCN1CCN(c2nnc(-c3ccccc3)c3ccccc23)CC1,-36.8
13,Cc1cc(S(=O)(=O)Nc2ccc(C(=O)NCCCN3CCCC3=O)cc2)ccc1F,8.37
14,Cc1cccc(N(Cc2cc3cc(C)ccc3[nH]c2=O)C(=O)c2cccs2)c1,5.95
15,COc1ccc(C2SCCN2C(=O)c2ccc([N+](=O)[O-])cc2)cc1 (stereo not shown),-70
16,Cc1ccc(C)c(NC(=O)c2nnn(Cc3ccccc3)c2N)c1,-6.11
17,COc1cccc(N/N=C/c2cccc(Br)c2O)c1,-11.1
18,CC(=O)Nc1ccc(NC(=O)CSc2nnc(-c3cccs3)n2C)cc1,-7.69
19,COc1ccc(Cn2c(C)nc3c(c(=O)c4ccccc4n3C)c2=O)cc1,-44.5
20,COc1ccc(CNc2ncnc3ccccc23)cc1,21.7
21,COc1cccc(C(c2c(C)[nH]n(-c3ccccc3)c2=O)c2c(C)[nH]n(-c3ccccc3)c2=O)c1O,-4.28
22,O=C(c1ccc([N+](=O)[O-])cc1)N1CCN(c2cccc3[nH]ccc23)CC1,-72.7
